# Experimental data: the supplement of paper PMC6555819
# Tests used:
# Assay in all cases: PBM binding z-score (relative to random genomic background probes); higher = stronger binding; sequences stand for … in GC…GCGATTGACAGCGTAGAATGAAGG
# [1] = test system: FXR:RXRa (NR concentration 270 nM, RXRa partner concentration 90 nM)
# Outline: (§1)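 On custom Agilent 4×180K arrays, double-stranded probes with 34-nt variable regions carried direct-repeat seeds, single-nucleotide variants, half-site ablations or random human genomic background. Ligand-free nuclear receptor dimers were applied for 1 h, and binding was read with antibodies against each partner (one per run). Binding z-scores come from regression-normalized fluorescence, with the random background probes as reference.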
# [2] = test system: LXRa:RXRa (NR concentration 270 nM, RXRa partner concentration 90 nM)
# Outline: as §1
# [3] = test system: LXRa homodimer (NR concentration 270 nM)
# Outline: as §1
# [4] = test system: LXRb:RXRa (NR concentration 270 nM, RXRa partner concentration 90 nM)
# Outline: as §1
# [5] = test system: LXRb homodimer (NR concentration 270 nM)
# Outline: as §1
# [6] = test system: PPARa:RXRa (NR concentration 270 nM, RXRa partner concentration 90 nM)
# Outline: as §1
# [7] = test system: PPARg:RXRa (NR concentration 180 nM, RXRa partner concentration 90 nM)
# Outline: as §1
# [8] = test system: PPARg:RXRa 270nM:90nM, anti-RXR (NR concentration 270 nM, RXRa partner concentration 90 nM)
# Outline: as §1
# [9] = test system: PPARg:RXRa 30nM:10nM, anti-RXR (NR concentration 30 nM, RXRa partner concentration 10 nM)
# Outline: as §1
# [10] = test system: PPARg:RXRa 90nM:30nM, anti-RXR (NR concentration 90 nM, RXRa partner concentration 30 nM)
# Outline: as §1
# [11] = test system: PPARg:RXRa DBDmut IVT, anti-RXR (DBD mutation: RXRa K156A/R161A, NR concentration 270 nM, RXRa partner concentration 90 nM)
# Outline: as §1
# [12] = test system: PPARg:RXRa IVT, anti-PPARg (NR concentration 270 nM, RXRa partner concentration 90 nM)
# Outline: as §1
# [13] = test system: PPARg DBDmut:RXRa IVT, anti-PPARg (DBD mutation: PPARg1 K132A/R137A, NR concentration 270 nM, RXRa partner concentration 90 nM)
# Outline: as §1
# [14] = test system: PPARg DBDmut IVT, anti-PPARg (DBD mutation: PPARg1 K132A/R137A, NR concentration 270 nM)
# Outline: as §1
# [15] = test system: PPARg homodimer (NR concentration 180 nM)
# Outline: as §1
# [16] = test system: PXR:RXRa (NR concentration 270 nM, RXRa partner concentration 90 nM)
# Outline: as §1
# [17] = test system: PXR homodimer (NR concentration 270 nM)
# Outline: as §1
# [18] = test system: RARa:RXR (NR concentration 270 nM, RXRa partner concentration 90 nM)
# Outline: as §1
# [19] = test system: RARa homodimer (NR concentration 270 nM)
# Outline: as §1
# [20] = test system: RARb:RXRa (NR concentration 270 nM, RXRa partner concentration 90 nM)
# Outline: as §1
sequence,measurement,setting,value
TCGTATAGGTAAATGCTAGGTGAAAGTCCGATCT,PBM binding z-score,[1],0.843
same,PBM binding z-score,[2],0.876
same,PBM binding z-score,[3],0.236
same,PBM binding z-score,[4],0.653
same,PBM binding z-score,[5],0.0986
same,PBM binding z-score,[6],0.931
same,PBM binding z-score,[7],0.156
same,PBM binding z-score,[8],1.84
same,PBM binding z-score,[9],3.04
same,PBM binding z-score,[10],2.54
same,PBM binding z-score,[11],2.09
same,PBM binding z-score,[12],1.21
same,PBM binding z-score,[13],0.00787
same,PBM binding z-score,[14],0.782
same,PBM binding z-score,[15],0.833
same,PBM binding z-score,[16],0.373
same,PBM binding z-score,[17],-0.198
same,PBM binding z-score,[18],0.889
same,PBM binding z-score,[19],0.867
same,PBM binding z-score,[20],0.432
AGAATGAGGTTACCAAAGATCACGGAAACGCTTG,PBM binding z-score,[1],2.28
same,PBM binding z-score,[2],6.94
same,PBM binding z-score,[3],0.129
same,PBM binding z-score,[4],3.82
same,PBM binding z-score,[5],-0.202
same,PBM binding z-score,[6],3.5
same,PBM binding z-score,[7],2.79
same,PBM binding z-score,[8],2.7
same,PBM binding z-score,[9],0.915
same,PBM binding z-score,[10],2.03
same,PBM binding z-score,[11],3.7
same,PBM binding z-score,[12],3.26
same,PBM binding z-score,[13],1.1
same,PBM binding z-score,[14],0.644
same,PBM binding z-score,[15],0.807
same,PBM binding z-score,[16],2.1
same,PBM binding z-score,[17],-0.253
same,PBM binding z-score,[18],2.3
same,PBM binding z-score,[19],0.0214
same,PBM binding z-score,[20],2.15
ACTATTCGTTGAGACGAGGGCAACCGATAGGTTG,PBM binding z-score,[1],0.146
same,PBM binding z-score,[2],-0.0079
same,PBM binding z-score,[3],-0.194
same,PBM binding z-score,[4],0.132
same,PBM binding z-score,[5],0.215
same,PBM binding z-score,[6],0.431
same,PBM binding z-score,[7],0.548
same,PBM binding z-score,[8],0.366
same,PBM binding z-score,[9],0.255
same,PBM binding z-score,[10],0.115
same,PBM binding z-score,[11],0.199
same,PBM binding z-score,[12],0.823
same,PBM binding z-score,[13],1.01
same,PBM binding z-score,[14],0.89
same,PBM binding z-score,[15],0.322
same,PBM binding z-score,[16],0.447
same,PBM binding z-score,[17],0.0808
same,PBM binding z-score,[18],0.403
same,PBM binding z-score,[19],0.418
same,PBM binding z-score,[20],0.886
GGAAGGAGGGCAAAGTTGATAGCATCTGTCGACG,PBM binding z-score,[1],1.43
same,PBM binding z-score,[2],1.38
same,PBM binding z-score,[3],0.21
same,PBM binding z-score,[4],1.88
same,PBM binding z-score,[5],1.01
same,PBM binding z-score,[6],4.14
same,PBM binding z-score,[7],7.61
same,PBM binding z-score,[8],7.29
same,PBM binding z-score,[9],7.65
same,PBM binding z-score,[10],8.18
same,PBM binding z-score,[11],4.12
same,PBM binding z-score,[12],4.58
same,PBM binding z-score,[13],0.789
same,PBM binding z-score,[14],0.418
same,PBM binding z-score,[15],1.64
same,PBM binding z-score,[16],1.3
same,PBM binding z-score,[17],1.62
same,PBM binding z-score,[18],1.57
same,PBM binding z-score,[19],1.19
same,PBM binding z-score,[20],2.31
CCTATTTGTTGACCATAAGGGCAACCGAAGCTCG,PBM binding z-score,[1],0.863
same,PBM binding z-score,[2],0.511
same,PBM binding z-score,[3],0.84
same,PBM binding z-score,[4],0.696
same,PBM binding z-score,[5],1.12
same,PBM binding z-score,[6],0.847
same,PBM binding z-score,[7],0.437
same,PBM binding z-score,[8],0.529
same,PBM binding z-score,[9],0.245
same,PBM binding z-score,[10],0.342
same,PBM binding z-score,[11],0.427
same,PBM binding z-score,[12],0.84
same,PBM binding z-score,[13],0.694
same,PBM binding z-score,[14],0.679
same,PBM binding z-score,[15],1.94
same,PBM binding z-score,[16],1.09
same,PBM binding z-score,[17],0.998
same,PBM binding z-score,[18],1.35
same,PBM binding z-score,[19],1.45
same,PBM binding z-score,[20],1.72
GCTTGTAGATCAGGGTTAAGAAAGACTAAGCTAA,PBM binding z-score,[1],0.433
same,PBM binding z-score,[2],0.899
same,PBM binding z-score,[3],-0.568
same,PBM binding z-score,[4],0.723
same,PBM binding z-score,[5],-0.466
same,PBM binding z-score,[6],1.55
same,PBM binding z-score,[7],0.746
same,PBM binding z-score,[8],1.1
same,PBM binding z-score,[9],0.497
same,PBM binding z-score,[10],0.871
same,PBM binding z-score,[11],0.93
same,PBM binding z-score,[12],0.657
same,PBM binding z-score,[13],-0.0573
same,PBM binding z-score,[14],-0.809
same,PBM binding z-score,[15],0.18
same,PBM binding z-score,[16],0.366
same,PBM binding z-score,[17],-0.121
same,PBM binding z-score,[18],0.69
same,PBM binding z-score,[19],-0.311
same,PBM binding z-score,[20],0.352
